This note sets out measurements from PubChem BioAssay.

Assay [1] is described as follows: small molecules captured by biotinylated probe aFSTL3 – biochemical, small-molecule microarray, fluorescence 635/667, stem cell growth factor project, primary screen (AID 1064).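 Further: measures binding of the biotinylated anti-FSTL3 antibody to printed compounds.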 Conditions: higher = more signal.
A short description of assay [2]: binders from COS7 lysate, DM2A8 probe, primary screen, torsin A project, cell lysate, small-molecule microarray, fluorescence 635/667 (AID 1065). Conditions: higher = more signal, COS7 lysate expressing mutant human TOR1A.
Assay [3] in a line: small molecules captured by biotinylated probe aFGF2 – biochemical, small-molecule microarray, fluorescence 635/667, stem cell growth factor project, primary screen (AID 1067).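 Further: measures binding of biotinylated aFGF2 protein to printed compounds on slides; z-score merges feature fluorescence and signal-to-noise across triplicate slides.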 Conditions: higher = more signal.
Assay [4] is described as follows: small molecules captured by biotinylated probe aFGF10 – biochemical, small-molecule microarray, fluorescence 635/667, stem cell growth factor project, primary screen (AID 1071).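 Further: score merges 667 nm spot intensity and signal to noise from triplicate slides.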 Conditions: higher = more signal.
The target in assay [5] is Neurogenic locus notch homolog protein 2 (Homo sapiens) (UniProt Q04721). Briefly: small molecules binding Notch2 protein – biochemical, small-molecule microarray, 635 nm fluorescence, stem cell growth factors, primary screen (AID 1073). Conditions: higher = more signal.
Sequence of Neurogenic locus notch homolog protein 2 (Homo sapiens) (Q04721 whole entry, looked up, canonical isoform): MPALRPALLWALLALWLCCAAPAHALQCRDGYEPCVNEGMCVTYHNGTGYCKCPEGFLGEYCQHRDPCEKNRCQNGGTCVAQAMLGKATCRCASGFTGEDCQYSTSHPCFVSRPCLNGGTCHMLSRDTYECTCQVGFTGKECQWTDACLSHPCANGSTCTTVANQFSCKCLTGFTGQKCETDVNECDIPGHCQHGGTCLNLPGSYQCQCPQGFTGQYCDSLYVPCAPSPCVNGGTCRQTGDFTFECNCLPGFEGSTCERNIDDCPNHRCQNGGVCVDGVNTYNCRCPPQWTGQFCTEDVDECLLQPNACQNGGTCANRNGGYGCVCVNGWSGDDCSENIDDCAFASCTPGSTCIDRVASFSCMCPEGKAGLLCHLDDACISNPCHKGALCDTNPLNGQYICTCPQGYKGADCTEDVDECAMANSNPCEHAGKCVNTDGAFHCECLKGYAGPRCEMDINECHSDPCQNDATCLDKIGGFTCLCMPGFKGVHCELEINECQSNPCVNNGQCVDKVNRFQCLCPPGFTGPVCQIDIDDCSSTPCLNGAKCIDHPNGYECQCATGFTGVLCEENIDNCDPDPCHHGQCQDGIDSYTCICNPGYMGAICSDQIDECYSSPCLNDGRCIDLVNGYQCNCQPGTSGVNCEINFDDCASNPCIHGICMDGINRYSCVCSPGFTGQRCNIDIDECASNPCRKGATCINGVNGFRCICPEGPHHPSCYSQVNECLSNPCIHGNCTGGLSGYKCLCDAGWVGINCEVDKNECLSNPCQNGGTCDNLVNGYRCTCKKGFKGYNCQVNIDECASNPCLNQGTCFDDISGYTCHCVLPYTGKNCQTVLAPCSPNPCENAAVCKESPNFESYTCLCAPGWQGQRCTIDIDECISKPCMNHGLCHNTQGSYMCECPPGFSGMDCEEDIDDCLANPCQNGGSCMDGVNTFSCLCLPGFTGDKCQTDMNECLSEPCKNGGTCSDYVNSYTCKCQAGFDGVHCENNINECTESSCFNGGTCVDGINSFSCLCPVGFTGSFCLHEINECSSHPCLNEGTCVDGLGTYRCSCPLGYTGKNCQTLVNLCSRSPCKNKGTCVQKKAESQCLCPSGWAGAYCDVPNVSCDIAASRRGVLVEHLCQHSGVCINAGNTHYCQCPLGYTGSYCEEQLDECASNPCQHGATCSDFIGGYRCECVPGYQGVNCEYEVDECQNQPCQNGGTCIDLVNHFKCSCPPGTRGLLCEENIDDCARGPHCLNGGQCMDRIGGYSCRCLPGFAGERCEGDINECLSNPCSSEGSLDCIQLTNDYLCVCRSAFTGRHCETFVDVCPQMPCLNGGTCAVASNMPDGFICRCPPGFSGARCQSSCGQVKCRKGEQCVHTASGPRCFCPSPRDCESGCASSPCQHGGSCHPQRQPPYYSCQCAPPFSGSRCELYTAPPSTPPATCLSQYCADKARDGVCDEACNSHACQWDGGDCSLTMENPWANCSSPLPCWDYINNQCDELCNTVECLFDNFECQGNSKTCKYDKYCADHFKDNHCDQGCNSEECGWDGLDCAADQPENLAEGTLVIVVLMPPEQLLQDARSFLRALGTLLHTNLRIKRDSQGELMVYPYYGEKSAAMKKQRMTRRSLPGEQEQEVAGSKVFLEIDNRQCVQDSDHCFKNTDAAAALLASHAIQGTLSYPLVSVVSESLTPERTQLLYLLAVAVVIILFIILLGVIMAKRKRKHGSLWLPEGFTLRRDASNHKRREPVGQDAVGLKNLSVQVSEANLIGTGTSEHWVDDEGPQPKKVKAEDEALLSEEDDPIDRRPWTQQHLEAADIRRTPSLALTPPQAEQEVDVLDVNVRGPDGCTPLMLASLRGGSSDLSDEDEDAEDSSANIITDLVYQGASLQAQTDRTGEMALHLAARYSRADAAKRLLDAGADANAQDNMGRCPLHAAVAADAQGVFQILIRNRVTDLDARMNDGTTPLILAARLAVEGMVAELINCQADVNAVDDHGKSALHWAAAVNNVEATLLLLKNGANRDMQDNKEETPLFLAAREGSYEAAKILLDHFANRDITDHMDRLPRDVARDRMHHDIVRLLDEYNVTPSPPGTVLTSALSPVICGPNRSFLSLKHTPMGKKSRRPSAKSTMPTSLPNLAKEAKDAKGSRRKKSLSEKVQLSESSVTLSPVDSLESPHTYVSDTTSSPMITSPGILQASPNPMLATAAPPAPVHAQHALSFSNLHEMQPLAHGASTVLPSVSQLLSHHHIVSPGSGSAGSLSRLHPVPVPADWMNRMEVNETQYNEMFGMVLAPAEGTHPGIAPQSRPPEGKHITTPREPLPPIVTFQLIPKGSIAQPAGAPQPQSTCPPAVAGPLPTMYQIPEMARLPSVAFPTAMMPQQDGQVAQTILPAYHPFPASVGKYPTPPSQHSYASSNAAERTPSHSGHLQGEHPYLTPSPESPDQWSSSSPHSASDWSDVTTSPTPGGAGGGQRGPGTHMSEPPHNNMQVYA
Assay [6] concerns the target Pro-neuregulin-1, membrane-bound isoform (Homo sapiens) (UniProt Q02297). Nature of the assay: small molecules binding neuregulin-1 protein – biochemical, small-molecule microarray, fluorescence 635/667, psychiatric disease protein project, primary screen (AID 1075).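 Further: score combines 667 nm spot fluorescence with signal to noise.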 Conditions: NRG1 binding, 635 nm fluorescence, higher = more signal.
Assay [7] concerns Neuregulin-1 EGF-like domain. Briefly: small molecules binding NRG1 EGF domain – biochemical, small-molecule microarray, 635 nm fluorescence, primary screen (AID 1081).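 Further: binding of the protein to compounds printed on small-molecule microarray slides.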 Conditions: higher = more signal.
The nature of assay [8]: FRG1 expression reporter modulators in myotubes – cell-based, C2C12 myotubes, firefly/Renilla luciferase, luminescence, FRG1 inhibition for FSHD, primary screen (AID 1084). Conditions: FRG1 promoter luciferase, higher = more signal, called active from +8 up or from −8 down.
Assay [9] can be described thus: small molecules captured by biotinylated probe aFST – biochemical, small-molecule microarray, fluorescence 635/667, stem cell growth factor project, primary screen (AID 1086).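 Further: score merges 667 nm fluorescence with signal-to-noise of each printed compound spot.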 Conditions: higher = more signal.
Assay [10] can be described thus: binders of probe aHhip on microarray, primary screen, stem cell growth factor project, biochemical, small-molecule microarray, fluorescence 635/667 (AID 1087).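 Further: score merges spot fluorescence at 667nm with spot signal to noise ratio.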 Conditions: higher = more signal.
Assay [11] has as its system PRMT1 (protein arginine N-methyltransferase 1). Briefly: small molecules binding arginine methyltransferase PRMT1 – biochemical, small-molecule microarray, 635 nm fluorescence, primary screen (AID 1088).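 Further: binding of Prmt1 protein to compounds spotted on small-molecule microarray slides.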 Conditions: higher = more signal.
Assay [12] in a line: growth effects on S. cerevisiae YJM789 – YJM789 clinical isolate, OD600, 24 h, basal, primary screen (AID 1089).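 Further: growth of clinical yeast isolate S. cerevisiae YJM 789 seeded 1000 cells per well; test concentration not given here.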 Conditions: higher = more signal, called active from +8 up or from −8 down.
The nature of assay [13]: S. pombe growth modifiers, basal conditions – strain 972, OD600, 24 h, no modulator, primary screen (AID 1090).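 Further: basal condition with compound alone and no growth modifier present; test concentration not given here.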 Conditions: S. pombe 972 growth, higher = more signal, called active from +8 up or from −8 down.
Assay [14] can be described thus: budding yeast growth modifiers under rapamycin – strain BY4716, OD600, 96 h, primary screen (AID 1091). Further: test concentration not given here. Conditions: S. cerevisiae BY4716 + rapamycin, higher = more signal, called active from +8 up or from −8 down.
For assay [15], the target named is Torsin-1A-interacting protein 2 (Homo sapiens) (UniProt Q8NFQ8). Briefly: small molecules binding lysate-expressed LULL1 – cell lysate, human LULL1 lysate, 635/667 nm fluorescence, primary screen (AID 1092).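 Further: probe is lysate of COS7 cells overexpressing human LULL1; score merges per-feature 667 nm fluorescence with signal-to-noise.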 Conditions: small-molecule microarray, hLULL1 lysate binding, 635 nm fluorescence; higher = more signal.
Sequence of Torsin-1A-interacting protein 2 (Homo sapiens) (Q8NFQ8 whole entry, looked up): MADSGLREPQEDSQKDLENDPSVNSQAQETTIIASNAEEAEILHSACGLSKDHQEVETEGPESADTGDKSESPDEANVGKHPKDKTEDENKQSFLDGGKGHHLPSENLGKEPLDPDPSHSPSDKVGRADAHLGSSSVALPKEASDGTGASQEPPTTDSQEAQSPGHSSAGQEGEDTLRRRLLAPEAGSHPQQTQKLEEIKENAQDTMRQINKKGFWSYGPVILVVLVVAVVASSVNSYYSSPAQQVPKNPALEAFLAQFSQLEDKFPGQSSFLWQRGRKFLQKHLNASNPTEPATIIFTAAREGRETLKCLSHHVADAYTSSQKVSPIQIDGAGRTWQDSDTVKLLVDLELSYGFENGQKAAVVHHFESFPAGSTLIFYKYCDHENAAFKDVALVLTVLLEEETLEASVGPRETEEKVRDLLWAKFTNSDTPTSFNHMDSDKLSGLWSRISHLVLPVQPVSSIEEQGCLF
A short description of assay [16]: optical density change of DRC41 E. coli – strain DRC41, OD650, 24 h, E. coli filamentation project, primary screen (AID 1093).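 Further: MC1000 strain lacking acrAB efflux and sulA so SOS filamentation is blocked; test concentration not given here.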 Conditions: E. coli DRC41 growth, higher = more signal, called active from +8 up or from −8 down.
Assay [17] can be described thus: probe aLefty2 binding to arrayed compounds – biochemical, biotinylated probe, 635/667 nm fluorescence, primary screen (AID 1094).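 Further: score merges spot fluorescence near 667 nm with spot signal-to-noise ratio.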 Conditions: small-molecule microarray, higher = more signal.
The subject of assay [18] is Noggin (protein binding on small-molecule microarray). Nature of the assay: small molecules binding Noggin protein – biochemical, 635/667 nm fluorescence, primary screen (AID 1095).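 Further: score merges 667 nm feature fluorescence with signal to noise over triplicate slides.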 Conditions: 635 nm fluorescence, higher = more signal.
Assay [19] addresses Neurogenic locus notch homolog protein 3 (Homo sapiens) (UniProt Q9UM47). Nature of the assay: small molecules binding NOTCH3 protein – biochemical, 635/667 nm fluorescence, primary screen (AID 1096). Conditions: small-molecule microarray, 635 nm fluorescence, higher = more signal.
Assay [20] in a line: probe aEGFR binding to arrayed compounds – biochemical, biotinylated probe, 635/667 nm fluorescence, primary screen (AID 1097).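 Further: probe is a biotinylated anti-EGFR antibody binding compounds printed on slides; score combines fluorescence near 667 nm and signal to noise of each spot.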 Conditions: small-molecule microarray, higher = more signal.

Active and inactive are the calls of the source.

Sequence of Pro-neuregulin-1, membrane-bound isoform (Homo sapiens) (Q02297 whole entry, looked up, the tested form may be a part, canonical isoform): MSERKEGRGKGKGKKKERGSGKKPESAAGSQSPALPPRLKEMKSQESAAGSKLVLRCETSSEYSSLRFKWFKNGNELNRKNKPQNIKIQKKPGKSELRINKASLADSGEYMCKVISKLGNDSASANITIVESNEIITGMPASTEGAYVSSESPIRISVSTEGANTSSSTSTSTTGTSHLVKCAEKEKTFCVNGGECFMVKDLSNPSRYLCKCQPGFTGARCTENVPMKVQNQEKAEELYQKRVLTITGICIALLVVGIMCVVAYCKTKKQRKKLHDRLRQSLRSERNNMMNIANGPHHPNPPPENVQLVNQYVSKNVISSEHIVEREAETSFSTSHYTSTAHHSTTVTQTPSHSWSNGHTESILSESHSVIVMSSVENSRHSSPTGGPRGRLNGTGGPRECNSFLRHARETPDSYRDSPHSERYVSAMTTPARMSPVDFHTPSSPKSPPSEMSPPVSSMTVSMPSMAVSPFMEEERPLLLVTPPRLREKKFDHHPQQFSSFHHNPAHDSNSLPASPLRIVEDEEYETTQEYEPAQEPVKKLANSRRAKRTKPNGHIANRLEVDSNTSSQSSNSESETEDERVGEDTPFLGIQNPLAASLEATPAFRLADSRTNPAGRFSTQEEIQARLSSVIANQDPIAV

As to `CCC(CC)C(O)C1C=CC2C(=O)N(C)C(=O)C2N1N1CCCCC1` (stereo not given), the composite z-score in [1] was determined as 0.104; in assay [2], 0.816; in assay [3], 0.121; in assay [4], 0.837; in assay [5] it was 1.31; in assay [6] it was 1.83. Further, the composite z-score was 1.23 in assay [7]; 1.29 in assay [9]; 0.281 in [10]; 1.36 in assay [11]; 3.42 in assay [15]; 0.0353 in assay [17]. The composite z-score came to 0.334 in [18], 1.04 in [19] and 0.0142 in assay [20]. The z-score in assay [8] was 0.855 (inactive); in assay [12], -0.059 (inactive); in assay [13] it was 0.274 (inactive); in assay [14], -0.537 (inactive); in assay [16] it was -1.29 (inactive).

For `CC(C)C[C@@H]1NC(=O)C([C@@H](C)OCc2ccccc2)NC(=O)[C@@]23C(=O)N[C@@H](Cc4ccccc4)C2[C@H](C)[C@@]2(C)O[C@H]2C3/C=C/CC/C=C/CNC1=O` (stereo not given in full), the composite z-score in assay [1] is -0.38; in assay [2], 0.924; in assay [3], -0.0841; in assay [4] it was 0.379; in assay [5] it was 0.319; in assay [6], 1.11. In addition, the composite z-score in assay [7] is 0.979; in assay [9] it was 0.0793; in [10], -0.353; in [11], 1.55; in assay [15], 1.82; in assay [17], -0.129. Also, the composite z-score in assay [18] was 1.18; in assay [19] it was 0.767; in [20], -0.0512. The z-score was 1.49 (inactive) in [8]; -0.404 (inactive) in assay [12]; -1.07 (inactive) in [13]; -1.28 (inactive) in [14]; 0.957 (inactive) in assay [16].

For `COC(=O)[C@@]1(Cc2ccc(F)cc2)[C@H]2c3cc(C(=O)N(C)C)n(CCO)c3C[C@H]2CN1C(=O)c1ccccc1`, the composite z-score was 0.135 in assay [1]; -0.311 in [2]; 0.169 in assay [3]; 0.429 in assay [4]; 1.5 in assay [5]; 2.16 in assay [6]. In addition, the composite z-score worked out at 1.06 in assay [7]; 0.433 in [9]; 0.218 in assay [10]; 0.0788 in assay [11]; 2.89 in assay [15]; 0.0423 in [17]. The composite z-score in [18] was -0.515; in assay [19] it was -0.562; in assay [20], -0.0271. The z-score in [8] was -1.11 (inactive); in assay [12], -1.48 (inactive); in assay [13], 0.766 (inactive); in assay [14], -0.618 (inactive); in [16], -0.28 (inactive).

Regarding `[N-]=[N+]=NCc1ccccc1[C@H]1OC(c2ccc(OCCCO)cc2)=N[C@@]1(Cc1ccccc1)C(=O)N1CCOCC1`, the composite z-score in assay [1] is -0.212; in [2] it was 0.768; in assay [3] it was 0.0232; in assay [4], 1.15; in assay [5] it was 1.71; in assay [6] it was 1.39. The composite z-score in assay [7] is 1.21; in assay [9] it was 1.8; in assay [10] it was -0.166; in assay [11], 1.46; in assay [15], 3.51; in assay [17], 0.254. For the same compound, the results for the composite z-score in assay [18], in [19] and in [20] were 0.316, 1.08 and 0.266, respectively. For the same compound, the z-score was -0.868 (inactive) in assay [8]; -2.07 (inactive) in [12]; -0.21 (inactive) in [13]; -0.0315 (inactive) in assay [14]; -0.522 (inactive) in assay [16].

Turning to `Cc1ccc(S(=O)(=O)N2[C@@H](c3ccccc3)C(C(=O)O)=CC[C@H]2c2ccc(C#N)cc2)cc1`, the composite z-score in assay [1] is 0.163; in assay [2] it was -0.198; in [3], 0.0624; in [4] it was 1.07; in [5], 1.39; in [6] it was 1.72. Besides, the composite z-score in assay [7] was 0.808; in assay [9], 0.538; in assay [10], -0.265; in [11], 1.21; in [15] it was 3.39; in assay [17], -0.003. Besides, the composite z-score in assay [18] is -0.495; in assay [19], 0.721; in [20] it was -0.0238. Also, the z-score was -3.73 (inactive) in assay [8]; -0.143 (inactive) in assay [12]; 0.612 (inactive) in assay [13]; -0.371 (inactive) in assay [14]; -1.5 (inactive) in [16].

`C[N+](C)(C)CCCCCCNC(=O)[C@H]1C[C@H]2C(=O)NCC(=O)N2[C@H]1c1cccc(OCCO)c1`: the composite z-score is -0.513 in assay [1]; 0.44 in [2]; -0.0316 in assay [3]; 0.817 in [4]; -0.0407 in assay [5]; 0.205 in [6]. In addition, the composite z-score in assay [7] was 1.27; in assay [9], -0.393; in [10], -0.737; in assay [11] it was 1.22; in assay [15], 3.07; in assay [17], -0.133. Further, the composite z-score is 1.48 in [18], 1.12 in [19] and 0.208 in assay [20]. The z-score was 2.33 (inactive) in [8]; -0.874 (inactive) in [12]; 0.198 (inactive) in assay [13]; 0.0891 (inactive) in assay [14]; -0.329 (inactive) in [16].
